Screening results (PubChem)
Smad3 inh – Smad3/FoxH1 peptide binding inhibitors, primary screen, biochemical, TR-FRET. TR-FRET Smad3/Dy647-FoxH1 peptide binding, europium anti-His. Mothers against decapentaplegic homolog 3 (Homo sapiens), P84022. inhibition, % at 25 µM. AID 630, 2007. 0.29% of 88,000 active;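 active means compounds that reduce the energy-transfer binding signal between the protein and its labelled peptide by more than half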;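 further: 0% = Smad3 plus labelled peptide maximal FRET and 100% = peptide-only background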
ERa coact inh – ERα–SRC-1 coactivator interaction inhibitors, primary screen, biochemical, TR-FRET, ERα LBD, estradiol-bound; Estrogen receptor (Homo sapiens), P03372; TR-FRET ER-alpha LBD / SRC-1 peptide; inhibition, % at 25.6 µM; 1.7% of 86,000 active; AID 629, 2007; in the data active means inhibition above about 50%;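 further: 0% = receptor plus peptide control and 100% = peptide only without receptor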
Target sequence (P03372 whole entry, looked up, the tested form may be a part): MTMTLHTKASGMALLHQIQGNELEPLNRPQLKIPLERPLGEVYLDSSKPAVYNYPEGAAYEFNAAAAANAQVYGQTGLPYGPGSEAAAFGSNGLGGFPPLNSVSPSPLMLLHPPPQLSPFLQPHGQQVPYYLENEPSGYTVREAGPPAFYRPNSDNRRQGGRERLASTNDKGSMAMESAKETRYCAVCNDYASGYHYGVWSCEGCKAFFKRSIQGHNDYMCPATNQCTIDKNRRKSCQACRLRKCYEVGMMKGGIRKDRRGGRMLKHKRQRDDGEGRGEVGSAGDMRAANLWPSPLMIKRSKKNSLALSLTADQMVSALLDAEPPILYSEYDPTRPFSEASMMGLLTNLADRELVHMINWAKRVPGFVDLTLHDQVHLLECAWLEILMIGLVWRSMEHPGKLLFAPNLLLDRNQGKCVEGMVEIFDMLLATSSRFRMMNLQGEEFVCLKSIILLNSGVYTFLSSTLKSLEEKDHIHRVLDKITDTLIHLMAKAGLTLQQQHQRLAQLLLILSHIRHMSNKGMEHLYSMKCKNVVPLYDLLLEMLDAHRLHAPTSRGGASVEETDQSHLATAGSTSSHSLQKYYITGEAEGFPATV
FAK blocker – FAK kinase inhibitors, primary screen, biochemical; biochemical FAK kinase activity assay; inhibition, %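 (tested at 7 µM)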; 0.84% of 97,000 active; in the data active means inhibition above about 19%;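 further: 0% = DMSO and 100% = reference compound high control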
ERa coact pot – enhancers of ERα–SRC-1 coactivator binding, primary screen, biochemical, TR-FRET, ERα LBD, low estradiol | Estrogen receptor (Homo sapiens), P03372 | TR-FRET ERalpha-LBD/SRC-Cy5 coactivator binding, 2 h; 100 = basal binding, no effect | coactivator binding (% of control), % at 25.6 µM | 1.3% of 86,000 active; in the data active means activity above about 200%;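 further: binding measured in presence of low estradiol as agonist stimulus; 0% = peptide alone without receptor and 100% = receptor with peptide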
ERb SRC1 inh – inhibitors of ERβ-SRC1 coactivator interaction, primary screen, biochemical, TR-FRET, ERβ LBD, SRC-1 peptide; Estrogen receptor beta (Homo sapiens), Q92731; TR-FRET ER-beta LBD / SRC1-Cy5 peptide binding; receptor agonist-loaded with 1 µM estradiol; inhibition, % at 25.6 µM; 1.3% of 86,000 active; AID 633, 2007;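 active means compounds whose percent inhibition of the receptor-coactivator binding signal exceeds about 50% in the single-dose screen, limit read from the data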;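 further: 0% = receptor plus peptide wells without compound and 100% = peptide-only wells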
* marks the source's active call; other numbers are inactive results; [ ] = remark or other dose. Most compounds without a hit are left out; they make up all but 3.3% or so of the library.

For Cn1c(=O)oc2cc(S(=O)(=O)Nc3cccc(F)c3)ccc21 the results were Smad3 inh -4.4, ERa coact inh -0.3, ERa coact pot 196.1 and ERb SRC1 inh -2.3.
Cc1cc(Cl)ccc1OCC(=O)OC(C)C(=O)N(C)C (stereo not given) was read as Smad3 inh 0.0, ERa coact inh 51.4*, FAK blocker 2.1, ERa coact pot 59.6 and ERb SRC1 inh 57.3*.
`COC(=O)c1ccc(CSc2nnc(NC(=O)c3cc4c(s3)CCCC4)s2)cc1` gave Smad3 inh -10.5, ERa coact inh 0.7, FAK blocker -3.9, ERa coact pot 234.5* and ERb SRC1 inh 16.6.
`CC(C)CC(=O)Nc1ccc2oc(-c3ccncc3)nc2c1` gave Smad3 inh -1.3, ERa coact inh 40.6, FAK blocker -3.1, ERa coact pot 104.8 and ERb SRC1 inh 12.6.
Cc1ccc(-c2noc(CCC(=O)Nc3ccc(C)cn3)n2)cc1 was read as Smad3 inh 10.7, ERa coact inh 4.6, FAK blocker 2.5, ERa coact pot 252.9* and ERb SRC1 inh 2.4.
For O=C(CSc1nnc(-c2ccccc2)o1)c1ccc2c(c1)OCCO2 the results were Smad3 inh -12.5, ERa coact inh -2.5, FAK blocker -6.7, ERa coact pot 128.9 and ERb SRC1 inh 2.2.
CCc1ccc(Cn2nnc(C(=O)NCc3ccccc3OC)c2N)cc1 was read as Smad3 inh 1.7, ERa coact inh 9.2, FAK blocker 6.3, ERa coact pot 206.4* and ERb SRC1 inh 5.7.
For Cc1cc(C)cc(-c2nnc(SCC(=O)c3ccc4c(c3)OCCO4)o2)c1 the results were Smad3 inh 11.3, ERa coact inh 3.9, FAK blocker -0.2, ERa coact pot 221.3*[fluorescence artefact?] and ERb SRC1 inh 8.3.
CN(/N=C/c1ccccc1O)c1ccc2ccccc2n1 was read as Smad3 inh 8.9.
`c1ccc([P+](CC[P+](c2ccccc2)(c2ccccc2)c2ccccc2)(c2ccccc2)c2ccccc2)cc1` gave Smad3 inh 6.5.
`CCOC(=O)C1=C(O)/C(=C\c2ccc(CNC(=O)C(=O)Nc3ccc(C)c(C)c3)o2)N=C1C` gave Smad3 inh 17.6, ERa coact inh 72.1*, FAK blocker -0.7, ERa coact pot 115.0 and ERb SRC1 inh 54.8*.
Cc1cc2ccc(OC(=O)c3ccc(N=C(N)N)cc3)cc2oc1=O was read as Smad3 inh 11.8.
Cc1ccc(-n2c(SCC(=O)N3CCCC3)nc3c(c2=O)SCC3)cc1 was read as Smad3 inh 8.3, ERa coact inh 3.0, ERa coact pot 107.1 and ERb SRC1 inh -7.8.
`CNc1ccc(Br)cc(C(=O)/C=C/c2cccc(OC)c2)c1=O` gave Smad3 inh 1.9, ERa coact inh 66.5*[fluorescence artefact?], FAK blocker 6.3, ERa coact pot 65.9 and ERb SRC1 inh -4.0.
Screening CCc1ccc(CCC(=O)Nc2ccc(OC)cc2)o1 returned Smad3 inh 4.2, ERa coact inh -32.6, FAK blocker 1.6, ERa coact pot 97.8 and ERb SRC1 inh -19.9.
Screening COc1cccc(/C=N/n2c(SC)nnc2-c2ccccc2)c1OC returned Smad3 inh -16.9, ERa coact inh 21.8, FAK blocker -1.7, ERa coact pot 105.3 and ERb SRC1 inh 8.0.
Cc1ccc(-c2nnc(SCC(=O)Nc3ccccc3N3CCOCC3)o2)cc1 was read as Smad3 inh 4.8, ERa coact inh -11.4, FAK blocker -0.1, ERa coact pot 104.5 and ERb SRC1 inh -3.5.
For COc1ccc2cc3c(N)c(C(=O)NCc4ccco4)sc3nc2c1 the results were Smad3 inh 48.4, ERa coact inh 56.0*[fluorescence artefact?], FAK blocker 6.6, ERa coact pot 69.6 and ERb SRC1 inh 37.4.
`CCOc1ncccc1C(=O)OCC(=O)Nc1cc(C)ccc1C` gave Smad3 inh -4.2, ERa coact inh 1.6, FAK blocker -0.5, ERa coact pot 118.3 and ERb SRC1 inh 6.7.
Screening Cc1ccc2[nH]c(=O)c(C3C(C#N)=C(N)Oc4c3ccc3cccnc43)cc2c1 (stereo not given) returned Smad3 inh 2.4, ERa coact inh 78.8*, FAK blocker 1.4, ERa coact pot 49.3 and ERb SRC1 inh 60.9*.
`C=CCn1c(SCC(=O)Nc2ccc(C(=O)OCC)cc2)nnc1-c1cccs1` gave Smad3 inh inactive, ERa coact inh -44.5, ERa coact pot 755.1*[fluorescence artefact?] and ERb SRC1 inh 10.3.
